# Potency and affinity values are given separately. Inconclusive results are not listed. Unmarked numbers belong to inactive results.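 How the source made its calls: active means signal loss with fitted half-maximal concentration at or below twice the top valid tested dose in every test run; inconclusive means runs disagree, flat 30 to 70% signal loss, or poor fit; inactive means all runs flat, opposite direction, or potency beyond limit.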
# Assay: HEK293T cytotoxicity, dose response, cytotoxicity control for miR-122 modulator project, cell-based, inhibitor set, cherry-pick, set 2 (AID 720697);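 further: 0% = median of neutral control wells and -100% = MG132 positive control wells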
# Conditions: HEK293T viability, CellTiter-Glo luminescence, 48 h; series mostly up to 26 µM; activity change, negative = cytotoxicity: at the top concentration
row,Compound,"activity change, negative = cytotoxicity"
1,CN1C(=O)c2cc(NC(=O)c3cccc(F)c3)ccc2OC[C@@H]2O[C@H](CC(=O)O)CC[C@@H]21,120% [at 23.5 µM]
2,C/C=C/c1ccc2c(c1)O[C@H](CN(C)C(=O)c1cnccn1)[C@H](C)CN([C@H](C)CO)S2(=O)=O,55.4%
3,C[C@@H]1CN([C@H](C)CO)C(=O)c2cccc(NC(=O)c3ccc(-c4nccs4)cc3)c2O[C@H]1CN(C)S(=O)(=O)c1ccc(F)cc1,-1.02% [at 23.5 µM]
4,O=C(c1cccnc1)N1C[C@H]2[C@@H](c3ccccc31)[C@H](CO)N2C(=O)C1CCCC1,94.1% [at 23.5 µM]
5,CCCNC(=O)N1[C@@H]2CN(C(=O)c3ccccc3)c3ccccc3[C@@H]2[C@@H]1CO,89.2%
6,CNC(=O)C[C@H]1CC[C@H]2[C@@H](COc3ccc(NC(=O)C(C)C)cc3C(=O)N2C)O1,58.9%
7,C[C@@H]1CN([C@H](C)CO)S(=O)(=O)c2ccc(C#CC3(O)CCCC3)cc2O[C@@H]1CN(C)C(=O)c1cccnc1,196%
8,COc1cccc(CNC(=O)C[C@H]2CC[C@@H]3[C@H](COc4ccc(NC(C)=O)cc4C(=O)N3C)O2)c1,104%
9,Cc1ccc(-c2ccc3c(c2)O[C@H](CN(C)C(=O)CC2CC2)[C@H](C)CN([C@H](C)CO)S3(=O)=O)cc1,-0.183%
10,COc1ccc(S(=O)(=O)Nc2ccc3c(c2)CC(=O)N([C@@H](C)CO)C[C@@H](C)[C@H](CN(C)Cc2ccc(C(F)(F)F)cc2)O3)cc1,-44.1%
11,CN(C)CCNc1ncnc2c1sc1nc(N3CCOCC3)c3c(c12)CC(C)(C)SC3,-130%
12,COCC(=O)N1[C@@H](CO)[C@@H]2c3ccccc3N(C(=O)c3cccnc3)C[C@@H]21,42.3%
13,COc1ccc(S(=O)(=O)N(C)C[C@@H]2Oc3cc(-c4cccc(F)c4)ccc3S(=O)(=O)N([C@H](C)CO)C[C@H]2C)cc1,-5.58%
14,C[C@@H]1CN([C@@H](C)CO)S(=O)(=O)c2ccc(C#CC3CC3)cc2O[C@@H]1CN(C)C(=O)c1cccc(F)c1,11.4%
15,CCN(C[C@H]1[C@H](c2ccccc2)[C@@H](CO)N1S(C)(=O)=O)C(=O)C1CC1,126%
16,COc1nnc(-c2ccc(N3CCOCC3)c(NC(=O)c3ccccc3)c2)c2ccccc12,-5.55%
17,NC(=O)c1cn(-c2ccccc2)nc1-c1cc2ccccc2oc1=O,66.9%
18,CO[C@@H]1CN(C)C(=O)c2ccc(NC(=O)Nc3ccc(C(F)(F)F)cc3)cc2OC[C@H](C)NC[C@H]1C,79.2%
19,CN1C(=O)c2cc(NC(=O)c3cccc(F)c3)ccc2OC[C@@H]2O[C@@H](CC(=O)O)CC[C@@H]21,30.4% [at 23.5 µM]
20,COCC(=O)N(C[C@@H]1[C@@H](c2ccccc2)[C@H](CO)N1C(=O)NC(C)C)C(C)C,64.9%

row,Compound,"activity change, negative = cytotoxicity"
1,Cc1cnc(NC(=O)c2cc3c(C)nn(-c4ccccc4)c3s2)s1,54.1%
2,COc1cccc(S(=O)(=O)N(C)C[C@@H]2Oc3cc(C4=CCCC4)ccc3S(=O)(=O)N([C@H](C)CO)C[C@@H]2C)c1,-8.81%
3,CCCNC(=O)C[C@@H]1CC[C@@H]2[C@@H](COc3ccc(NS(=O)(=O)c4ccccc4C)cc3C(=O)N2C)O1,43.8%
4,O=C(NC[C@@H]1N[C@@H](CO)[C@H]1c1ccccc1)C1CCC1,14.5%
5,Cc1ccccc1NC(=O)Nc1ccc2c(c1)C(=O)N(C)[C@@H]1CC[C@H](CC(=O)NCC3CC3)O[C@@H]1CO2,119%
6,CNC[C@H]1Oc2cc(C#CC3CCCC3)ccc2S(=O)(=O)N([C@H](C)CO)C[C@H]1C,31.7%
7,CCCNC(=O)N1[C@H](CNC(=O)c2ccc(F)cc2)[C@H](c2ccccc2)[C@@H]1CO,83% [at 23.5 µM]
8,CN1C(=O)c2cc(NC(=O)Cc3ccccc3)ccc2OC[C@@H]2O[C@@H](CC(=O)NCc3ccc(Cl)cc3)CC[C@H]21,24.9%
9,C[C@@H]1CN([C@@H](C)CO)S(=O)(=O)c2ccc(C3=CCCC3)cc2O[C@@H]1CN(C)C(=O)c1ccc(F)cc1,90.9%
10,COC(=O)C[C@H]1CC[C@H]2[C@H](COc3ccc(NC(=O)c4cccc(F)c4)cc3C(=O)N2C)O1,18.2%
11,COC(=O)C[C@H]1CC[C@@H]2[C@@H](COc3ccc(NC(=O)c4cnccn4)cc3C(=O)N2C)O1,116%
12,C[C@@H]1CN([C@H](C)CO)S(=O)(=O)c2ccc(C3=CCCC3)cc2O[C@@H]1CN(C)C(=O)c1ccc(F)cc1,24.5%
13,COc1ccc(NC(=O)N(C)C[C@@H]2Oc3cc(C#CCC(C)C)ccc3S(=O)(=O)N([C@@H](C)CO)C[C@@H]2C)cc1,-65.6%
14,CCCN(C[C@@H]1N[C@@H](CO)[C@H]1c1ccc(-c2cccnc2)cc1)C(C)=O,59.9%
15,O=C(Nc1ccccc1)N1CCCCN2[C@@H](CO)[C@H](c3ccc(C4=CCCCC4)cc3)[C@@H]2C1,-74%
16,CN(C[C@@H]1[C@@H](c2ccccc2)[C@H](CO)N1C(=O)C1CCC1)C(=O)c1ccccn1,195%
17,COc1ccc(NS(=O)(=O)c2ccc(NC(=O)C(C)(C(F)(F)F)C(F)(F)F)cc2)nn1,69.7%
18,O=c1c2c3c(sc2nc2n1CCC2)CCCC3,30.6%
19,CN1C(=O)c2cc(NC(=O)c3cccs3)ccc2OC[C@@H]2O[C@H](CC(=O)NCC(F)(F)F)CC[C@H]21,20.5%

# Source: PubChem BioAssay AID720697 (Broad Institute, 2013)
